In PubChem BioAssay AID2702 (National Center for Advancing Translational Sciences (NCATS), 2010):
Activity calls are given as the source filed them.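 Rule for the calls: active = compounds blocking 15-hLO-2 with IC50 at or below the top tested dose, none here; inactive = the rest.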

These molecules were tested against Polyunsaturated fatty acid lipoxygenase ALOX15B (Homo sapiens) (UniProt O15296) (assay: Cuvette-Based Assay fo Inhibitors of 15-hLO-2 (15-human lipoxygenase 2)). Conditions: purified 15hLO-2, arachidonic acid, UV 234 nm cuvette.
Method: Human lipoxygenase 15hLO-2 is a member of the closely related lipoxygenase family of enzymes which catalyze the site-specific oxidation of arachidonic acid to various hormone precursor molecules and as such is a candidate for drug development in a variety of disease areas, such as cancer and inflammation. Inhibition of 15hLO-2 activity was screened by utilizing arachidonic acid as a substrate. The extent of hydroperoxide product formation was measured by a secondary chromogenic reaction in which xylenol orange (XO, Sigma-Aldrich, cat. number 39,818-7) reacts with the ferric ions produced from the reaction between the hydroperoxide and ferrous ions. The Fe(III)-XO complex is characterized with red-shifted absorbance at 560 nm. A purified preparation of human 15hLO-2 was supplied by Professor Ted Holman, University of California, Santa Cruz. This assay is includes some confirmation and follow-up compounds for related primary screening assay AID 881. Assay Provider: Holman, T.R., University of California, Santa Cruz Screening Center PI: Austin, Christopher P. Screening Center: NIH Chemical Genomics Center
For control experiments, 2 mL of substrate buffer (7 uM arachidonic acid / 25 mM HEPES / 0.01% (v/v) Triton X-100, pH 7.5) was aliquoted in a cuvette with a magnetic stir bar. After equilibrium was ensured, an aliquot of inhibitor solvent was added (DMSO or MeOH), and equilibrium was once again assured. The reaction was started by adding enzyme to the cuvette and the reaction was followed until completed. The inhibition experiments were performed as above, except the actual inhibitory compound was added instead of vehicle. To achieve an IC50, typically 5 concentrations of the inhibitor were studied. If the inhibitor concentration was constant, then five different reaction volumes were used. Step \ Parameter \ Value \ Description 1; UV-Vis; 234 nm; Equilibration 2; Reagent; 2 mL; Substrate buffer 3; UV-Vis; 234 nm; Equilibration 4; Reagent; varies; Compound 5; UV-Vis; 234 nm; Equilibration 6; Reagent; 50-200 nM; Enzyme 15hLO-2 7; UV-Vis; 234 nm; Enzymatic reaction Step \ Notes 1. Blank cuvette to air. 2. 7 uM AA, 25 mM HEPES, 0.01% Triton X-100, pH 7.5. 3. No change in absorbance ensured. 4. Compound vehicle or compound in various concentrations depending on potency. 5. No change in absorbance ensured. 6. Enzyme concentration to achieve reaction rate between 0.02 and 0.04 AU/s. 7. Enzymatic reaction visualized until completion.

Polyunsaturated fatty acid lipoxygenase ALOX15B (Homo sapiens), sequence (O15296 whole entry, looked up): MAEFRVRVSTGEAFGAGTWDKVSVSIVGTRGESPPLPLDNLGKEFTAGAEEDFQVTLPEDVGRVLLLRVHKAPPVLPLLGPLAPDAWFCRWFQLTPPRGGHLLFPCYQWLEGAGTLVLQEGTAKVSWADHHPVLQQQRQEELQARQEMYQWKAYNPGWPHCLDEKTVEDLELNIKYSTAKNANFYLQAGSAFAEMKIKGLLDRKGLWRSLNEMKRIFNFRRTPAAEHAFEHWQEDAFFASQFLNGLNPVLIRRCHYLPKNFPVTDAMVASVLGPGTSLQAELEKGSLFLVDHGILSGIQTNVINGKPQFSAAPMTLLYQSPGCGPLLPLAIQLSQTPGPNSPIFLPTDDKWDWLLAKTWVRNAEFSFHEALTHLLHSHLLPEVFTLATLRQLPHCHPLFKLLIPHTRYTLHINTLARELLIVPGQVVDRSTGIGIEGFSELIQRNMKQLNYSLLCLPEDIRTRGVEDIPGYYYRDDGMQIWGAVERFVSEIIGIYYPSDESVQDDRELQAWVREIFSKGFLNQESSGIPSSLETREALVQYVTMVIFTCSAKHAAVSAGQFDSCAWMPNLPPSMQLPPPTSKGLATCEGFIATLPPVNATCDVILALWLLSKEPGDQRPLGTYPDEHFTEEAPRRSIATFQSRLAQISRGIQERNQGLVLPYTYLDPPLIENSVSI

outcome, inactive:
O=C(OCC#CCSc1nnc(-c2cccc3ccccc23)o1)c1ccc(F)cc1
CC(C)Nc1oc(-c2cccc3ccccc23)nc1C#N
O=C(OCC#CCSc1nnc(-c2cccc3ccccc23)o1)c1cccs1
O=C(OCC#CCSc1nnc(-c2cccc3ccccc23)o1)c1cc2ccccc2o1
COc1cccc(CNc2ccc(N3CCCCC3)cc2)c1OC
O=C1c2ccccc2NC(c2ccc(-c3cccc(Cl)c3)o2)N1O (configuration not stated)
CC(=O)N1CCN(c2ccc(NCc3ccc4c(c3)OCO4)cc2)CC1
